# Reference: PubChem BioAssay (NCATS)
# Records with an inconclusive call do not appear. Entries that show only a call come without a potency. Calls of active or inactive are those of the source. Unless noted, the call rests on the fitted dose curve; in most records, active means well fitted curve in the direction sought with a large enough effect; inconclusive means small, poorly fitted or top-dose-only effect, or another doubt; inactive means no such curve, though single readings can be large; an effect the other way counts as inactive or inconclusive.
# Key:
# [1] = molecular target: 3',5'-cyclic-AMP phosphodiesterase 4B (Homo sapiens) (UniProt Q07343); assay: qHTS Assay for Inhibitors of PDE-IV (AID 607; active means well fitted activation curve with a large enough effect in the main read-out, with a control signal flat, not every such curve was filed as active)
# Procedure, shortened: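 ACTOne HEK293 cells carry a modified cAMP-gated CNG channel and express endogenous PDE4; plated 1000 cells/well, compounds up to 22.9 uM final. Membrane-potential dye fluorescence (ex 535/em 590) was read; parental cells received 10 uM forskolin + 100 uM RO 20-1724.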
# [2] = molecular target: Guanine nucleotide-binding protein G(i) subunit alpha-1 (Homo sapiens) (UniProt P63096); assay: qHTS Assay for Inhibitors of RGS12 GoLoco Motif Activity (Green Fluorophore) (AID 879);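 further: negative values mean loss of peptide binding seen as reduced polarization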
# Procedure, shortened: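 A drop in FITC polarization marked displacement of the FITC-tagged RGS12 GoLoco peptide (10 nM) from Gαi1 (50 nM). Compounds were incubated 10 min at room temperature in Tris pH 7.5 buffer containing 150 mM NaCl, 0.1 mM GDP and 0.05% NP40; unlabeled peptide titration served as control.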
# [3] = Cell Viability - Mesenchymal (AID 546); conditions: mesenchymal cells viability, qHTS; activity change, negative = cytotoxicity: at 91.7 µM (top of the series);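 further: cells exposed to compound for 40 hours before reading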; further: potency means the concentration at half of the fitted maximal effect
# Procedure, shortened: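 Human renal mesenchymal cells (glomerulus-derived), 1000 cells/well, 5 hr 37 °C pre-incubation; compound 40 hr, 37 °C; CellTiter-Glo, 20 min RT; luminescence; AC50 via Hill equation.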
# [4] = Cellular Toxicity (caspase-3) HUV-EC-C (AID 656)
# Procedure, shortened: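 HUV-EC-C endothelial cells, 1000/well, were pre-incubated 5 hr at 37°C, then exposed to compounds for 16 hr at 37°C. Caspase-Glo 3/7 luminescence was read after 20 min at room temperature. AC50 came from Hill fits, normalized to DMSO and 100 uM tamoxifen.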
# [5] = Cellular Toxicity (caspase-3) SHSY5Y (AID 657)
# Procedure, shortened: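 SH-SY5Y human neuroblastoma cells (1500/well) were treated with compounds for 16 h at 37 °C, then Caspase-Glo 3/7 luminescence was read after 1 h at room temperature. Data normalized to DMSO and 10 uM staurosporine; AC50 from Hill fits.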
# [6] = Cellular Toxicity (caspase-3) Mesangial (AID 660);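 further: combined caspase 3 and 7 activity read by Caspase-Glo luminescence; cells exposed to compound for 16 h before the caspase read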
# Procedure, shortened: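 Caspase 3/7 activation measured by Caspase-Glo 3/7 luminescence (20 min, room temperature) following 16 h exposure of mesangial cells (1000/well); AC50 from Hill-equation fit, normalized to DMSO and 100 uM tamoxifen.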
# [7] = Cellular Toxicity (caspase-3) H-4-II-E (AID 663);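 further: cells exposed to compound for 16 hr before readout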
# Procedure, shortened: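 H-4-II-E rat hepatoma, 1500 cells/well, 5 hr settle at 37 °C; compound 16 hr, 37 °C, complete medium; Caspase-Glo 3/7, 20 min RT; luminescence. DMSO = 0%, 100 uM tamoxifen = 100%; Hill-equation AC50.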
# [8] = Cellular Toxicity (caspase-3) Hek293 (AID 664);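 further: cells exposed to compound for 16 h at 37 °C before readout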
# Procedure, shortened: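 Concentration-response qHTS: caspase 3/7 activation measured by luminescent aminoluciferin substrate cleavage after 16 h compound exposure of Hek 293 cells. AC50 from Hill equation, with DMSO as basal and 100 uM tamoxifen as 100%.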
# [9] = Cellular Toxicity (caspase-3) N2a (AID 665);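 further: compound exposure lasted 16 h at 37 °C before readout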
# Procedure, shortened: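 Caspase-3/7 activation measured as luminescence from Caspase-Glo reagent (1 h, room temperature) after 16 h compound exposure of mouse N2a cells. AC50 values from Hill-equation concentration-response, scaled between DMSO and 10 uM staurosporine.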
# [10] = Cellular Toxicity (caspase-3) NIH 3T3 (AID 666);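 further: caspase signal read after 16 h compound exposure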
# Procedure, shortened: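 Caspase-Glo 3/7 luminescence reported caspase activation in 1000 NIH 3T3 cells/well after 16 h compound exposure at 37 C. DMSO set basal and 100 uM tamoxifen set 100% stimulation; concentration-response modeled with the Hill equation for AC50.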
# [11] = Cellular Toxicity (caspase-3) Renal Proximal Tubule (AID 667);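 further: cells exposed to compound for 16 hours at 37 °C before detection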
# Procedure, shortened: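 Primary rat proximal tubule cells, 1000/well, 5 h plating at 37 °C, then compound 16 h at 37 °C. Caspase-Glo 3/7 reagent, 1 h RT, luminescence. Normalized to DMSO (basal) and 10 uM staurosporine (100%); Hill-fit AC50.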
# [12] = Cellular Toxicity (caspase-3) HepG2 (AID 654);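 further: cells exposed to compound for 16 hours before reading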
# Procedure, shortened: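 Caspase 3/7 activation is measured as a luminescence increase (aminoluciferin substrate) after 16 h compound exposure of human hepatocarcinoma HepG2 cells. AC50 values are Hill fits, scaled between DMSO baseline and 100 uM tamoxifen stimulation.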
# [13] = Cellular Toxicity (caspase-3) Jurkat (AID 655);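 further: cells exposed to compound for 16 h at 37 °C before reading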
# Procedure, shortened: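 Jurkat cells (5000/well) in complete medium were treated with compounds for 16 hr at 37 °C, then Caspase-Glo 3/7 luminescence was read after 20 min at room temperature. Data normalized to DMSO (basal) and 100 uM tamoxifen (100%); AC50 from Hill fit.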
# [14] = Cellular Toxicity (caspase-3) BJ (AID 658)
# Procedure, shortened: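 qHTS, BJ fibroblasts, 1000 cells/well; 5 hr preincubation, 16 hr compound, 37 °C; Caspase-Glo 3/7 reagent, 1 hr RT; luminescence. DMSO = 0%, 10 uM staurosporine = 100%. Hill-equation AC50.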
# [15] = Cellular Toxicity (caspase-3) MRC-5 (AID 659); conditions: Potency: caspase-3 activation
# Procedure, shortened: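 MRC-5 fibroblasts, 1500/well; 16 h cpd, 37 °C; Caspase-Glo 3/7, 1 h RT; lumi read. Norm: DMSO = 0%, 10 uM staurosporine = 100%. Hill-fit AC50 from qHTS conc-response.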
# [16] = Cellular Toxicity (caspase-3) SK-N-SH (AID 661); conditions: SK-N-SH caspase-3 activation, qHTS; caspase-3 activation: at 91.7 µM (top of the series), DMSO as zero, staurosporine as full
# Procedure, shortened: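 Caspase 3/7 activation was read by luminogenic substrate cleavage after 16 hour treatment of SK-N-SH cells. Signal was scaled between DMSO and 10 uM staurosporine, and concentration-response data were fitted with the Hill equation for AC50.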
# [17] = molecular target: Cytochrome P450 3A4 (Homo sapiens) (UniProt P08684); assay: qHTS Assay for Inhibitors and Substrates of Cytochrome P450 3A4 (AID 884); further: nearly all actives have a fitted effect of over 50% in size
# Procedure, shortened: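 Luminescent readout of luciferin produced by CYP3A4 (20 nM) dealkylation of Luciferin-PPXE, 25 uM (its KM). NADPH-driven reaction ran 60 min at RT after 10 min compound preincubation; data scaled to 57 uM ketoconazole as 100% inhibition.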
# [18] = qHTS Assay for Identification of Small Molecule Antagonists for NFkB Signaling Pathway (AID 895; active means well fitted inhibition curve with a large enough effect in the signal ratio, with a control signal flat, not every such curve was filed as active; the % refers to the signal ratio)
# Procedure, shortened: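 ME-180 NFkB-bla cells (beta-lactamase under NFkB response element), plated overnight, treated with compound then 10 pM TNF alpha (about EC50) for 5 hrs at 37 C. LiveBLAzer FRET read at 460/530 nm emission, 405 nm excitation.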
# Chain of 3',5'-cyclic-AMP phosphodiesterase 4B (Homo sapiens) (Q07343 whole entry, looked up): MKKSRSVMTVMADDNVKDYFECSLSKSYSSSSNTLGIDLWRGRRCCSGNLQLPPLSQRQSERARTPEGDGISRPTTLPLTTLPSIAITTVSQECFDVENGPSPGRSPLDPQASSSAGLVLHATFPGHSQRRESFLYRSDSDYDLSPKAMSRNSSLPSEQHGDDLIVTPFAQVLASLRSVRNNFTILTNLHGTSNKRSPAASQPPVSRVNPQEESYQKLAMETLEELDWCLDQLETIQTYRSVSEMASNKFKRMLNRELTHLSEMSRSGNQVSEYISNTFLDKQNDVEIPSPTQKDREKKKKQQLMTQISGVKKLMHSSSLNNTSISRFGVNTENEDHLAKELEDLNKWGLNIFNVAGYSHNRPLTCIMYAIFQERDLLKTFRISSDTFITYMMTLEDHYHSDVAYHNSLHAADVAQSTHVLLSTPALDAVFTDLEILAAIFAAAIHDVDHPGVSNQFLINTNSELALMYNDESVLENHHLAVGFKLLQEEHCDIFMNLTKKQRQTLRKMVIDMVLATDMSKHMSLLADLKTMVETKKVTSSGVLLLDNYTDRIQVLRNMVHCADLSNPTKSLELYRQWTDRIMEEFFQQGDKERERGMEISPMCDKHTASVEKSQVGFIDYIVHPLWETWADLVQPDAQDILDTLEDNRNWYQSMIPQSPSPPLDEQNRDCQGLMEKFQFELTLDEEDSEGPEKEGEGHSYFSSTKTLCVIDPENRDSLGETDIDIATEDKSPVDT
# Chain of Guanine nucleotide-binding protein G(i) subunit alpha-1 (Homo sapiens) (P63096 whole entry, looked up): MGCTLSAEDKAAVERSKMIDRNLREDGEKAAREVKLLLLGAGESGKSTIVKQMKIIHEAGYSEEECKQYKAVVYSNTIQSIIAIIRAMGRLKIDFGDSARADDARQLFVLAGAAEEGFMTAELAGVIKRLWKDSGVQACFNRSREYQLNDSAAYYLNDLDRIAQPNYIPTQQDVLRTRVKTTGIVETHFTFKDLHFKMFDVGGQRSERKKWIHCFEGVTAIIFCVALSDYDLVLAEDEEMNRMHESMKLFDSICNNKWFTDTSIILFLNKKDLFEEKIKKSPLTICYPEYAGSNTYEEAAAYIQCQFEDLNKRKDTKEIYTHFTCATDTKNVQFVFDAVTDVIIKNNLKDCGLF
# Chain of Cytochrome P450 3A4 (Homo sapiens) (P08684 whole entry, looked up): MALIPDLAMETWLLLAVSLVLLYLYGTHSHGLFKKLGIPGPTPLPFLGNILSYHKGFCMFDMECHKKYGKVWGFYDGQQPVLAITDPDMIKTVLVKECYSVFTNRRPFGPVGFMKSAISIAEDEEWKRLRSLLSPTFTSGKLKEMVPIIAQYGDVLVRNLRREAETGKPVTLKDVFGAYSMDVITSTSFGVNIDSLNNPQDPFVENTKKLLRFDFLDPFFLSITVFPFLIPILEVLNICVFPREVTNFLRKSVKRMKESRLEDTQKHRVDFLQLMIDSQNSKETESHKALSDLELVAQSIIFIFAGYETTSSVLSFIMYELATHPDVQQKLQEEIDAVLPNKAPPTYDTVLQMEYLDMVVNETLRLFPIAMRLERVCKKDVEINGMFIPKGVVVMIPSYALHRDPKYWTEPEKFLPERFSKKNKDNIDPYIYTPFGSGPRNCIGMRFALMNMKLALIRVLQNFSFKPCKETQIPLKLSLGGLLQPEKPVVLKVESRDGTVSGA
smiles,measurement,setting,value
CCN(CC)CCNC(=O)c1ccc(NC(C)=O)cc1,Potency,[1],inactive
same,Potency,[2],inactive
CCCCNc1ccc(C(=O)OCCN(C)C)cc1,Potency,[1],inactive
same,Potency,[2],inactive
COCC(=O)O[C@]1(CCN(C)CCCc2nc3ccccc3[nH]2)CCc2cc(F)ccc2[C@@H]1C(C)C,Potency,[1],inactive
same,Potency,[2],inactive
CCN(CC)CCOCCOC(=O)C1(c2ccccc2)CCCC1,Potency,[1],inactive
same,Potency,[2],inactive
Cc1ccc(S(=O)(=O)NC(=O)NN2CCCCCC2)cc1,Potency,[1],inactive
same,Potency,[2],inactive
CSc1ccc(C(=O)c2[nH]c(=O)[nH]c2C)cc1,Potency,[1],inactive
same,Potency,[2],inactive
Nc1nc(N)c2nc(-c3ccccc3)c(N)nc2n1,Potency,[3],25.1 µM (active)
same,Potency,[1],inactive
same,outcome,[4],inactive
same,outcome,[5],inactive
same,outcome,[6],inactive
same,outcome,[7],inactive
same,outcome,[8],inactive
same,outcome,[9],inactive
same,outcome,[10],inactive
same,outcome,[11],inactive
same,Potency,[2],inactive
CCn1nc(C(=O)O)c(=O)c2cc3c(cc21)OCO3,Potency,[1],inactive
same,Potency,[2],inactive
CCCCOCCOCCOCc1cc2c(cc1CCC)OCO2,Potency,[3],inactive
same,outcome,[12],inactive
same,Potency,[13],inactive
same,outcome,[4],inactive
same,outcome,[5],inactive
same,outcome,[14],inactive
same,Potency,[15],inactive
same,outcome,[6],inactive
same,caspase-3 activation,[16],1.34% (inactive)
same,outcome,[7],inactive
same,outcome,[8],inactive
same,outcome,[9],inactive
same,outcome,[10],inactive
same,outcome,[11],inactive
O=c1[nH]c(=O)n([C@H]2C[C@H](O)[C@@H](CO)O2)cc1Br,Potency,[3],inactive
same,outcome,[12],inactive
same,Potency,[13],inactive
same,outcome,[4],inactive
same,outcome,[5],inactive
same,outcome,[14],inactive
same,Potency,[15],inactive
same,outcome,[6],inactive
same,caspase-3 activation,[16],-0.482% (inactive)
same,outcome,[7],inactive
same,outcome,[8],inactive
same,outcome,[9],inactive
same,outcome,[10],inactive
same,outcome,[11],inactive
same,Potency,[2],inactive
same,outcome,[17],inactive
same,Potency,[18],inactive
COc1cc(Cc2cnc(N)nc2N)cc(OC)c1OC,Potency,[3],inactive
same,Potency,[1],inactive
same,outcome,[12],inactive
same,Potency,[13],inactive
same,outcome,[4],inactive
same,outcome,[5],inactive
same,outcome,[14],inactive
same,Potency,[15],inactive
same,outcome,[6],inactive
same,caspase-3 activation,[16],0.291% (inactive)
same,outcome,[7],inactive
same,outcome,[8],inactive
same,outcome,[9],inactive
same,outcome,[10],inactive
same,outcome,[11],inactive
same,Potency,[2],inactive
